Source: PubChem
RAD52 anneal inh: inhibitors of human RAD52 DNA annealing; recombinant RAD52 DNA annealing, FRET fluorescence; inhibition, % at 18.7 µM; 360,000 tested, 0.46% active; AID 651710;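 active = every replicate showing at least 50% inhibition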
FGF22 binding: shifts melting point of recombinant human FGF22 | Q9HCT0 | recombinant FGF22 thermal shift, SYPRO orange fluorescence; percent of sucrose octasulfate shift, DMSO zero | activity (Tm shift, normalised), % at 9.99 µM | 340,000 tested, 1.5% active | AID 651658;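 active = mean Tm shift, scaled 0 neutral to 100 positive control, at about 1.3% or above, every replicate too, limit read from the data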
MLL AF4-AF9 inh: blocks AF4 peptide binding to human AF9. AlphaScreen, biotin-AF4 peptide binding to FLAG-AF9. AID 651704. inhibition, % at 10 µM. 350,000 tested, 0.47% active;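 active = every replicate reaching a set inhibition limit, whatever the replicate mean, cut at about 25% in these data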;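 note: 0% = plate neutral control median and 100% = total signal loss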
ERAP1 HTS inh: blocks human ERAP1 aminopeptidase activity. inhibition, % at 10.7 µM. 340,000 tested, 0.15% active. recombinant ERAP1, Leu-AMC fluorescence, 60 min;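 active = mean replicate inhibition of at least 30%, or all replicates individually reaching that 30% level; inactive = mean below 30% and not every replicate reaching it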;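 note: 0% = neutral control wells and 100% = L-leucinethiol positive control wells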
Target sequence (Q9NZ08 whole entry, looked up): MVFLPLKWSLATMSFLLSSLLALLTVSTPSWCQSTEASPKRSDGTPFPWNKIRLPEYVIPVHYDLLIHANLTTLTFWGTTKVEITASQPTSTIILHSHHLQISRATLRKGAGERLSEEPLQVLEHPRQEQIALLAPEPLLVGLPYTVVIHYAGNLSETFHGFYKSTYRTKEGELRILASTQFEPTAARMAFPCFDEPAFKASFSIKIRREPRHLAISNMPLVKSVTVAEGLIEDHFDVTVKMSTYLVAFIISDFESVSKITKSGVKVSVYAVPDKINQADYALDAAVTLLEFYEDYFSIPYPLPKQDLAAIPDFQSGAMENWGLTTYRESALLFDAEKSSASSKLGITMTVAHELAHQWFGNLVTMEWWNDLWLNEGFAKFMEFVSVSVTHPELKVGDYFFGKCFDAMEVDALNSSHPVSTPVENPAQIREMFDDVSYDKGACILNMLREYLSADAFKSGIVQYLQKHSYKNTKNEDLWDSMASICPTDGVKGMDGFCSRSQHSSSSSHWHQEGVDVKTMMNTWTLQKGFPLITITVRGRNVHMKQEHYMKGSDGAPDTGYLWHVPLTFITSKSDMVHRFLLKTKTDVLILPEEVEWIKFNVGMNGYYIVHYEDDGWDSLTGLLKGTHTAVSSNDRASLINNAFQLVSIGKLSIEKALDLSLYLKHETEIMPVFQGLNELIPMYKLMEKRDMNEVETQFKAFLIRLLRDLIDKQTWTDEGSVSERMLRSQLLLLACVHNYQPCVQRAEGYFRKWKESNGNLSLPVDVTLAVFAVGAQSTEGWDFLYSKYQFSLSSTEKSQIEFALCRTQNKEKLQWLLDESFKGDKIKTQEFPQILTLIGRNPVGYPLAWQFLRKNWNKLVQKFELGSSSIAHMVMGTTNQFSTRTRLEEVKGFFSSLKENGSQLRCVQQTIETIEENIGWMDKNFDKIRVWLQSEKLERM
DENV2 CPE: inhibitors of DENV2 cytopathic effect | AID 651640 | 350,000 tested, 1.7% active | CPE inhibition, % at 9.99 µM | DENV2-infected cells, cytopathic effect rescue, plate reader; in the data active = CPE inhibition above about 20%, passing the limit was not always enough; tested in BHK-21 cells;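 note: 0% = median of neutral control wells and 100% = median of positive control wells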
Numbers without * were called inactive; ! = not active in a repeat. Compounds with a hit are over-represented: about 4% of the library has one in this group of screens.

Results for CS(=O)(=O)N1[C@@H]2CNC[C@H]1C2c1ccc(-c2ccccc2)cc1 (some centres undefined) ?
RAD52 anneal inh: 3.5; FGF22 binding: -0.1; MLL AF4-AF9 inh: 4.9; ERAP1 HTS inh: 1.5; DENV2 CPE: 79.8*

What do the screens show for `COc1ccccc1NC(=O)N1C[C@@H]2[C@H](c3ccccc31)[C@@H](CO)N2C(C)=O`?
RAD52 anneal inh: -8.0; FGF22 binding: -0.6; MLL AF4-AF9 inh: 3.1; ERAP1 HTS inh: 0.4; DENV2 CPE: 43.9*

What do the screens show for `CCn1c(=N)n(CC(O)COc2ccc(C)cc2)c2ccccc21` (centres undefined)?
RAD52 anneal inh: 8.9; FGF22 binding: -0.1; MLL AF4-AF9 inh: -3.9; ERAP1 HTS inh: -1.1; DENV2 CPE: 1.7

How did COc1cccc(N2CCN(C(=O)c3cccc(NC4=NC5CS(=O)(=O)CC5S4)c3)CC2)c1 (centres undefined) do in these assays?
RAD52 anneal inh: -7.9; FGF22 binding: -0.2; MLL AF4-AF9 inh: 0.1; ERAP1 HTS inh: 2.9; DENV2 CPE: 34.8*

Results for Cc1cc(Cl)ccc1NC(=O)COC(=O)c1nc2nccc(C)n2n1 ?
RAD52 anneal inh: -12.5; FGF22 binding: 43.3*; MLL AF4-AF9 inh: -0.6; ERAP1 HTS inh: 0.3; DENV2 CPE: -1.4

How did CC(C)NC(=O)N(C)C[C@@H]1Oc2ncc(C#CC3(O)CCCC3)cc2C(=O)N([C@@H](C)CO)C[C@H]1C do in these assays?
RAD52 anneal inh: 4.8; FGF22 binding: 0.0; MLL AF4-AF9 inh: -0.7; ERAP1 HTS inh: 0.2; DENV2 CPE: 3.1

What do the screens show for `OC[C@H]1[C@H](c2ccc(-c3ccc(F)cc3)cc2)[C@@H]2CN(Cc3ccncc3)CCCCN12`?
RAD52 anneal inh: -24.1; FGF22 binding: -0.1; MLL AF4-AF9 inh: 2.8; ERAP1 HTS inh: 1.0; DENV2 CPE: 44.0*

How did COc1cc(/C=N/N(C)S(=O)(=O)c2ccc(C)cc2)cc([N+](=O)[O-])c1O do in these assays?
RAD52 anneal inh: -18.3; FGF22 binding: -0.3; MLL AF4-AF9 inh: 31.3*; ERAP1 HTS inh: -0.6; DENV2 CPE: -3.4

How did Cc1c(C(C)C)c(=O)n(-c2ccc(S(=O)(=O)NCc3ccccc3)cc2)n1C do in these assays?
RAD52 anneal inh: -3.7; FGF22 binding: 42.9*; MLL AF4-AF9 inh: 0.0; ERAP1 HTS inh: 4.8; DENV2 CPE: 13.8

What do the screens show for `C/C(=N\NC(=O)CSc1nc2ccccc2[nH]1)c1ccncc1`?
RAD52 anneal inh: -32.0; FGF22 binding: 43.4*; MLL AF4-AF9 inh: -0.2; ERAP1 HTS inh: 1.9; DENV2 CPE: -4.1

What do the screens show for `O=C(NCc1ccc(Cl)cc1)C(=O)Nc1nccs1`?
RAD52 anneal inh: -17.2; FGF22 binding: 0.0; MLL AF4-AF9 inh: 0.9; ERAP1 HTS inh: 2.4; DENV2 CPE: 1.7

What do the screens show for `CS(=O)(=O)N1[C@@H]2Cn3c(ccc(C4=CCCC4)c3=O)[C@H]1[C@@H](C(=O)N1CCCCC1)[C@@H]2CO`?
RAD52 anneal inh: -10.2; FGF22 binding: 0.0; MLL AF4-AF9 inh: 0.3; ERAP1 HTS inh: -0.2; DENV2 CPE: 4.5

How did C[C@@H]1CN([C@@H](C)CO)C(=O)Cc2cc(NC(=O)c3ccncc3)ccc2O[C@H]1CN(C)CC1CCCCC1 do in these assays?
RAD52 anneal inh: 18.3; FGF22 binding: 0.1; MLL AF4-AF9 inh: 6.4; ERAP1 HTS inh: -0.7; DENV2 CPE: -6.3

What do the screens show for `O=C(NC1CCC1)[C@H]1[C@H](CO)[C@H]2Cn3c(ccc(C4=CCCCC4)c3=O)[C@H]2N1C(=O)C1CCOCC1`?
RAD52 anneal inh: -26.9; FGF22 binding: 0.1; MLL AF4-AF9 inh: 2.1; ERAP1 HTS inh: -2.3; DENV2 CPE: 64.5*

What do the screens show for `CCN(CC)CCNC(=O)c1cc2c(=O)n(CC)c3ccccc3c2s1`?
RAD52 anneal inh: -5.1; FGF22 binding: 0.1; MLL AF4-AF9 inh: 2.5; ERAP1 HTS inh: -4.0; DENV2 CPE: 11.0

What do the screens show for `Cc1cc(C(=O)Nc2cccc3c2O[C@@H](CN(C)S(=O)(=O)c2ccccc2)[C@@H](C)CN([C@@H](C)CO)C3=O)n(C)n1`?
RAD52 anneal inh: 7.3; FGF22 binding: -0.4; MLL AF4-AF9 inh: -13.6; ERAP1 HTS inh: -6.5; DENV2 CPE: -8.7

How did O=C(c1ccncc1)N1C[C@@H]2[C@H](c3ccccc31)[C@H](CO)N2C(=O)c1ccccc1F do in these assays?
RAD52 anneal inh: 10.5; FGF22 binding: 1.0; MLL AF4-AF9 inh: -2.6; ERAP1 HTS inh: 5.4; DENV2 CPE: -6.4
